Bioassay records from PubChem BioAssay.
Rows were chosen to be rich in hits. Some 3.2% of all compounds tested hit in one or more screens of this group.
APOBEC3G inh = APOBEC3G DNA deaminase inhibitors, primary screen, biochemical, fluorescence, single-stranded DNA substrate, uHTS. hit rate 0.28% among 330,000. recombinant A3G, ssDNA deamination FAM/TAMRA fluorescence. inhibition, % at 20 µM. DNA dC->dU-editing enzyme APOBEC-3G (Homo sapiens), Q9HC16. AID 493012, 2011;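 active means inhibition of at least 40% at 20 µM, with no more than 30% in the related APOBEC3A deaminase screen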;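 further: plate controls were DMSO wells with A3G for no effect and wells lacking A3G enzyme for full effect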
Target sequence (Q9HC16 whole entry, looked up): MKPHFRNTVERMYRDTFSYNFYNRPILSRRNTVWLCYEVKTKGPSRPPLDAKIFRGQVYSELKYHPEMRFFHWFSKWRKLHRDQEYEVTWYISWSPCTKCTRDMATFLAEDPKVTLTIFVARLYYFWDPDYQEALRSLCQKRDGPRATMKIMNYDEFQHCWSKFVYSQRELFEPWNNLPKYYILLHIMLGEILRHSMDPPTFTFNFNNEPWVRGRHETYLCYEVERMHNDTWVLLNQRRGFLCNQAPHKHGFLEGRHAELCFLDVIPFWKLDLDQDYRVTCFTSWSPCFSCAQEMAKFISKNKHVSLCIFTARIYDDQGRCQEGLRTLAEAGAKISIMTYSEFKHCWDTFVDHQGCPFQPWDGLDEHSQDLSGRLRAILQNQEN
AHR act = AHR activators, primary screen, cell-based, luminescence, luciferase reporter, human; AHR-responsive luciferase reporter cells; Aryl hydrocarbon receptor (Homo sapiens), P35869; activation, % at 5 µM; hit rate 2.5% among 320,000; in the data active means activation above about 47%;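 further: 0% = vehicle wells and 100% = reference agonist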
APOBEC3A inh = APOBEC3A ssDNA deaminase inhibitors, primary screen, selectivity assay for APOBEC3G inhibitor project, biochemical, FAM/TAMRA oligo cleavage fluorescence. AID 493011, 2011. hit rate 0.41% among 330,000. inhibition, % at 20 µM. recombinant A3A, FAM/TAMRA ssDNA deamination fluorescence;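 active means at least 40% inhibition at 20 µM here, with at most 30% in a related deaminase screen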;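 further: plate controls were A3A with DMSO for no effect and wells lacking A3A enzyme for full effect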
Target sequence (P31941 whole entry, looked up): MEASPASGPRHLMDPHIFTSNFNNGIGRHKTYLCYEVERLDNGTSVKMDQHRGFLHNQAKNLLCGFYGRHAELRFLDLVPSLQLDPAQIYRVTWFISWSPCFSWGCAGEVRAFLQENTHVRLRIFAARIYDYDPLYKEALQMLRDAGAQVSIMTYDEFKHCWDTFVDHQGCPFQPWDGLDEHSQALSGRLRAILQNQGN
NTR1 ag = agonists of human NTR1, primary screen, imaging, U2OS cells, beta-arrestin-GFP, high content; Neurotensin receptor type 1 (Homo sapiens), P30989; NTR1-U2OS beta-arrestin-GFP spot imaging, agonist mode; activation, % at 20 µM; hit rate 0.17% among 330,000;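 active means activation at or above 40% of the spot to cytoplasm intensity ratio, with at least 20 cells analyzed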;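 further: 0% = DMSO without peptide and 100% = 100 nM NTR1 peptide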
A3A conf = APOBEC3A deaminase inhibitors, retest, confirmation, selectivity assay for APOBEC3G inhibitor project, biochemical, single concentration, fluorescence readout | shares compounds with APOBEC3A inh | recombinant A3A, ssDNA deaminase UDG fluorescence assay | inhibition, % at 20 µM | hit rate 63% among 1,400 | AID 493151, 2011;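 active means inhibition reaching a set limit, 80% of the first screen's cutoff, at 20 µM in any replicate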;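 further: plate controls were DMSO wells with A3A for no effect and wells lacking A3A enzyme for full effect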
UDG ctr A3A = E. coli UDG inhibitors, confirmation, counter-screen for APOBEC3A inhibitor project, biochemical, single concentration, fluorescence, FAM/TAMRA oligo | UDG counterscreen, FAM/TAMRA uracil oligo fluorescence | 1,000 tested, under 10 active | shares compounds with APOBEC3A inh | inhibition, % at 20 µM; call rule not given here
* hit, by the source's call; . = not tested or not shown.

SMILES	APOBEC3G inh	AHR act	APOBEC3A inh	NTR1 ag	A3A conf	UDG ctr A3A
CCC(C)(C)C1CCc2nc3ccccc3c(C(=O)OC(C)C(=O)Nc3c(C)n(C)n(-c4ccccc4)c3=O)c2C1 (configuration not stated)	-7.5	8.9	-1.6	20.9	.	.
CC(C)(C)c1ccc(CCC2OCC(C[N+]3(C)CCOCC3)O2)cc1 (configuration not stated)	19.1	-1.5	45.1*	0.0	72.6*	-1.5
O=C(/C=C/c1ccco1)Nc1scc(-c2ccccc2)c1C(=O)O	19.1	2.6	59.3*	-1.2	68.8*	-0.2
Cc1ccc2c(NC(=S)NC(=O)c3ccccc3)cccc2n1	-3.4	41.6	-1.6	0.7	.	.
Cc1c(NC(=O)Nc2ccc3c(c2)OCO3)cccc1[N+](=O)[O-]	-9.3	31.0	-5.2	0.3	.	.
CC(/C=C/c1ccc2c(c1)OCO2)=N\NC(=O)c1ccccc1	-5.5	13.1	1.6	0.2	.	.
CCC(C)c1ccccc1N1CC(C(=O)NCCCn2nc(C)cc2C)CC1=O (configuration not stated)	-2.0	3.0	5.0	-1.0	.	.
O=C(C1CCCN1C(=O)c1cccs1)N1CCN(S(=O)(=O)c2ccc(F)cc2)CC1 (configuration not stated)	-9.8	0.7	-3.0	-2.9	.	.
Cn1cccc/c1=N\c1cccc[n+]1C	24.3	0.7	48.6*	-0.3	64.7*	-1.3
CCOC(=O)Nc1ccc(N2CCOCC2)c(S(=O)(=O)N2CCOCC2)c1	-1.7	3.4	-0.5	2.0	.	.
CC(=O)Nc1cccc(C(=O)OCC(=O)Nc2c(C)nn(-c3ccccc3)c2C)c1	0.5	3.3	52.4*	0.9	2.4	.
COc1ccc(C(=O)OCC[N+]2(C)CCOCC2)cc1	19.5	0.9	60.7*	0.1	72.7*	0.1
O=C(CCNS(=O)(=O)c1ccc2nsnc2c1)N1CCN(c2ccncc2)CC1	-5.0	2.8	64.4*	7.7	-4.8	-1.7
Cc1cc(C=O)c(C)n1-c1cc(C(=O)O)cc(C(=O)O)c1	21.4	-0.3	63.7*	0.7	63.9*	2.0
CCn1c(C)nc2cc(S(=O)(=O)Nc3ccc(C)cc3)ccc21	17.0	9.2	66.2*	2.1	55.3*	1.9
C=CCNC(=O)c1ccccc1NC(=O)c1ccccc1N(C)S(C)(=O)=O	5.2	0.4	44.4*	2.0	3.8	.
C[n+]1ccccc1/C=C/c1ccc2ncccc2c1	18.0	.	74.6*	0.1	75.3*	-0.1
CC1(CC(=O)N/N=C/c2cc([N+](=O)[O-])c(O)cc2O)OCCO1	21.3	0.4	48.0*	-0.9	49.0*	4.5
COc1ccc(-c2cc(C(=O)Nc3ccc(O)cc3)c3ccccc3n2)cc1OC	-4.5	9.8	3.3	9.3	.	.
CC(C)N1C(=O)CC2(CC[N+](C)(CCOC(=O)C(c3ccccc3)c3ccccc3)CC2)C1=O (configuration not stated)	18.0	1.9	59.8*	1.8	26.7*	4.8
Cc1ccc(C(O)(C(=O)NNc2ccc3ccccc3n2)c2ccc(C)cc2)cc1	-8.8	0.8	-5.2	7.7	.	.
COc1ccc(C(=O)Nc2ccccc2C(=O)NC(Cc2c[nH]c3ccccc23)C(=O)O)cc1 (configuration not stated)	-0.1	13.5	0.4	3.1	.	.
O=C(C1=C[C@H](c2coc3ccccc3c2=O)C[C@H](OCCCCO)O1)N1CCN(Cc2ccccc2)CC1	-10.1	0.2	75.6*	6.3	4.9	5.5
CC(NC(=O)CCC(=O)c1ccccc1)c1ccc(F)cc1 (configuration not stated)	-1.6	5.3	2.0	-0.1	.	.
CCSc1ccc2cc(OC)ccc2[n+]1CC	28.4	1.3	78.1*	1.6	69.7*	-3.1
SMILES	APOBEC3G inh	AHR act	APOBEC3A inh	NTR1 ag	A3A conf	UDG ctr A3A
CCN1/C(=C/c2ccc3cc(C)ccc3[n+]2CC)Sc2cc(C)c(C)cc21	18.9	.	56.6*	-4.2	79.9*	.
Cc1sc[n+](CC(=O)c2ccc(Br)cc2)c1C	-0.3	0.5	-2.7	-0.6	.	.
CCOc1cc(N2CCOCC2)c(OCC)cc1NS(=O)(=O)c1ccc(Cl)s1	9.4	1.1	59.6*	1.2	21.4	.
CC(=O)/C(C[N+]1(C)CCCCC1)=N\O	21.4	-1.2	41.0*	1.1	82.1*	5.1
OCCC1CN(Cc2cnc(-c3cccc4ccccc34)nc2)CCN1C1CCCCC1 (configuration not stated)	-2.2	0.8	4.7	0.7	.	.
O=c1[nH]c2ccccc2c(O)c1-c1cc2ccccc2oc1=O	2.8	30.1	1.7	-0.7	.	.
Cc1ccc(-c2nc3ccccc3n2C)o1	-5.7	10.7	-5.7	1.0	.	.
CC1=C(C(=O)Nc2ccccc2C(F)(F)F)C(c2sccc2C)NC(=S)N1 (configuration not stated)	-6.8	0.5	-8.4	0.2	.	.
CCOc1ccccc1-c1nc(-c2ccc(NC(=O)Cc3ccc(OC)cc3)cc2)no1	-1.3	9.3	0.5	13.5	.	.
Nc1nc2c(s1)CCCCCCCCCC2	18.0	6.1	49.5*	2.8	37.8*	1.6
CCN1/C(=C/c2cc[n+](CCCS(=O)(=O)[O-])c3ccccc23)Sc2ccccc21	20.1	6.5	75.5*	-3.0	68.6*	-1.2
O=C(NN=C1c2ccccc2-c2ccccc21)c1ccccc1Br	-0.8	41.2	3.4	4.6	.	.
O=C(O)C1CCCCC1C(=O)NCc1ccccn1 (configuration not stated)	19.4	2.1	4.3	-1.0	.	.
O=C(Nc1ccccc1C(=O)O)c1cncc(Br)c1	18.5	6.5	57.6*	-4.2	7.3	.
Nc1cc(C(=O)OCC(=O)NNC(=O)c2cccs2)ccc1Cl	-0.6	0.0	5.7	-0.2	.	.
COc1cccc(OCCn2cc(C(C)=O)c3ccccc32)c1	7.2	2.5	47.7*	4.8	14.1	.
CC(NC(=S)Nc1ccc(F)cc1)c1ccccc1 (configuration not stated)	-4.1	-2.1	88.2*	1.1	9.8	10.9
COc1ccc(S(=O)(=O)N2CCOCC2)cc1NC(=O)CCOc1ccc(C(C)(C)C)cc1	-8.5	.	-2.2	2.5	.	.
O=C(/C=C/c1ccc(OC(F)F)cc1)Nc1cccc(S(=O)(=O)N2CCOCC2)c1	-3.1	-2.8	11.4	1.7	.	.
Cc1ccc(-c2sc(C(=O)NN)c(C)c2C#N)cc1	-3.4	17.3	-2.7	1.0	.	.
CC(=O)c1cccc(OC(=O)c2ccc3c(=O)n4c(nc3c2)CCC4)c1	20.9	3.4	65.5*	-2.1	47.4*	-2.3
CN(Cc1ccccc1)C1=CC(=[N+]2CCCCC2)CC(C)(C)C1	20.3	-9.8	67.6*	3.8	72.6*	-2.3
